Test results as given in PubChem BioAssay (NCI).
About 83,000 compounds went through this panel and 20% of them were active in at least one assay; those are over-represented in the sample as a whole.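 Note: values are percent growth. 100 is the growth of untreated cells, values between 100 and 0 indicate rising inhibition; between -100 and 0 indicates cell death.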 A number with no mark means an inactive call. The source made the active and inactive calls. The calls were made as follows: active = growth percent below 10; inactive = the rest.

Tests used:
Assay in all cases: NCI-60 one-dose screen, 48 h (100 = growth as untreated, 0 = no growth, -100 = all killed)
Conditions in all cases: 10 µM
[1] = test system: 786-0 renal
[2] = test system: MALME-3M melanoma
[3] = test system: RXF 393 renal
[4] = test system: UACC-257 melanoma
[5] = test system: SK-MEL-2 melanoma
[6] = test system: SN12C renal
[7] = test system: TK-10 renal
[8] = test system: ACHN renal
[9] = test system: A498 renal
[10] = test system: RPMI-8226 leukemia
[11] = test system: OVCAR-8 ovarian
[12] = test system: OVCAR-4 ovarian
[13] = test system: SK-OV-3 ovarian
[14] = test system: IGROV1 ovarian
[15] = test system: OVCAR-3 ovarian
[16] = test system: NCI/ADR-RES ovarian
[17] = test system: T-47D breast
[18] = test system: BT-549 breast
[19] = test system: MDA-MB-435 melanoma
[20] = test system: MCF7 breast

Structure (SMILES) | growth [1] | growth [2] | growth [3] | growth [4] | growth [5] | growth [6] | growth [7] | growth [8] | growth [9] | growth [10] | growth [11] | growth [12] | growth [13] | growth [14] | growth [15] | growth [16] | growth [17] | growth [18] | growth [19] | growth [20]
O=C(/C=C/c1cccc(Br)c1)c1nc2ccccc2n1Cc1ccc(F)cc1 | 12.5% | 50.5% | 6.83% (active) | 55.1% | 63.9% | 47.3% | 80.2% | 40.7% | 116% | -24.7% (active) | 28.2% | 54.8% | 81.2% | 40.4% | 22.1% | 8.54% (active) | 17.9% | 12.5% | 11.6% | 8.41% (active)
O=C(/C=C/c1ccccc1Cl)c1nc2ccccc2n1Cc1ccc(F)cc1 | -95.3% (active) | -80% (active) | -97.8% (active) | -61.1% (active) | -68.5% (active) | -89.4% (active) | -44.2% (active) | -88% (active) | 62.5% | -29.7% (active) | -66.1% (active) | 4.42% (active) | 8.31% (active) | -78.1% (active) | -50.8% (active) | -56% (active) | -66.9% (active) | -92.2% (active) | -46.7% (active) | -59.3% (active)
COC(=O)C[C@](O)(CCC(C)C)C(=O)O[C@@H]1C(OC)=C[C@]23CCCN2CCc2cc4c(cc2[C@H]13)OCO4 | -46.8% (active) | -90.9% (active) | -89.6% (active) | -66.7% (active) | -85.9% (active) | -26.7% (active) | -23.8% (active) | -25.1% (active) | -46.5% (active) | -30.2% (active) | -62.9% (active) | -42.4% (active) | -25.6% (active) | -29.3% (active) | -26.9% (active) | -29.7% (active) | -24% (active) | -42% (active) | -84% (active) | -19.4% (active)
